Pf growth 48h: inhibits P. falciparum growth in the first generation, 48 h. P. falciparum luciferase growth in erythrocytes, 48 h. actives 5.9% (n = 310,000). Potency, µM (series often up to 28.7 µM), without a hit: at the highest dose activity change, negative = inhibition, hits mostly inhibitors; further: potency means the concentration at half of the fitted maximal effect; on the % scale 0 is the no-effect control and ±100 the full control effect
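Here the parasites carry a stable luciferase gene and grow inside erythrocytes in Albumax-based RPMI medium with compound for one erythrocytic cycle. Activity is scored as loss of luminescent signal.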
CHX counter: counter-screen for Shiga toxin inhibitors: cycloheximide protein synthesis inhibition | cell reporter, cycloheximide protein synthesis inhibition counterscreen | max response, % | actives 12% (n = 300,000); in the data active means max response mostly above about 13%, no sharp cut-off; inactive means mostly below about 14%; further: read at 38.3 µM for the half of the compounds with a filed dose; 0% is about no effect
Shiga inhibitor: Shiga toxin inhibition; Vero cells, Shiga toxin protein synthesis inhibition reporter; inhibition, % at 38.7 µM; actives 9.2% (n = 290,000); AID 2315; in the data active means inhibition mostly above about 28%, no sharp cut-off; inactive means mostly below about 43%; further: 0% is about no effect
Pf growth 96h: P. falciparum growth inhibition at 96 hour, primary screen for plastid delayed-death inhibitors; P. falciparum luciferase reporter growth, 96 h; actives 6.9% (n = 320,000); Potency, µM (series often up to 28.7 µM), for the others: top-dose activity change, negative = inhibition, most hits filed as inhibitors; further: potency means the concentration at half of the fitted maximal effect; on the % scale 0 is the no-effect control and ±100 the full control effect
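Two-generation exposure (96 h) targets delayed-death phenotype. Reporter parasites carrying integrated firefly luciferase, in red cells at 2% hematocrit and 0.05% parasitemia final, kept at 37 C, 5% CO2; luminescence loss indicates inhibition.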
LmPK inhibitor: LmPK (Leishmania mexicana) enzyme inhibition | Q27686 | purified LmPK, Kinase-Glo ATP luminescence, 1 h | Potency, µM (titrated, usually from 57.5 µM), for the others: at the highest dose activity change, negative = inhibition, actives largely listed as inhibitors | actives 0.37% (n = 290,000); further: potency means the concentration at half of the fitted maximal effect; on the % scale 0 is the no-effect control and ±100 the full control effect
Target sequence (Q27686 whole entry, looked up): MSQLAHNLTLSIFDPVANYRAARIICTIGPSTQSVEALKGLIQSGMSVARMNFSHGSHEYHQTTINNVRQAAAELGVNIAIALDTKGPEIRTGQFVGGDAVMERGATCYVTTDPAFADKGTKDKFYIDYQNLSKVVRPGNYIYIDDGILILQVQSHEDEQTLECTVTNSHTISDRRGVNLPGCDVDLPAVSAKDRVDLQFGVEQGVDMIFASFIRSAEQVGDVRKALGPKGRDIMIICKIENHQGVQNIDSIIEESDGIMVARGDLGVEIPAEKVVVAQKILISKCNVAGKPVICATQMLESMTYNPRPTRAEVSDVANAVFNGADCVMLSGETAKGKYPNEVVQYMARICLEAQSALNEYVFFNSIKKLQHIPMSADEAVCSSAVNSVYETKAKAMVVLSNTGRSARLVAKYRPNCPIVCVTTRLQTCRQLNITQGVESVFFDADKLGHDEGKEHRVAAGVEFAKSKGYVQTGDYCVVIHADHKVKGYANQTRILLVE
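qHTS format; LmPK 0.1 nM; substrates PEP 0.5 mM and ADP 0.1 mM. One-hour room-temperature incubation, then coupled luciferase luminescence; 0.5 nM enzyme wells mark activation.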
Numbers without * were called inactive. A selection: hits, their analogues and other compounds. The true share with any hit is near 22%. Unless noted, the call rests on the fitted dose curve; in most records, active means well fitted inhibition curve with a large enough effect; inconclusive means small, poorly fitted or top-dose-only effect, or another doubt; inactive means no such curve, though single readings can be large or run the other way.

What do the screens show for `O=C1CSC(c2ccc([N+](=O)[O-])cc2)N1C1CCCCC1` (stereo not drawn)?
Pf growth 48h: -8%; CHX counter: -6; Shiga inhibitor: -8; Pf growth 96h: 0.47µM*; LmPK inhibitor: 1%

Results for O=C1c2cccc3cccc(c23)C(=O)N1CC1CCN(CC(O)COc2ccc3ccccc3c2)CC1 (stereo not drawn) ?
Pf growth 48h: -4%; CHX counter: 72*; Shiga inhibitor: 128*; Pf growth 96h: 1%; LmPK inhibitor: 2%

How did CCCCNC(=O)N(C)c1nc2ccccc2s1 do in these assays?
Pf growth 48h: 67%; CHX counter: 50*; Shiga inhibitor: 68*; Pf growth 96h: 38%; LmPK inhibitor: -1%

Results for CCOC(=O)c1ccc(S(=O)(=O)N2CCN(CC(O)COc3ccc(C#N)cc3)CC2)cc1 (stereo not drawn) ?
Pf growth 48h: -11%; CHX counter: -1; Shiga inhibitor: -1; Pf growth 96h: -15%; LmPK inhibitor: -2%

What do the screens show for `CCOc1ccccc1OCC(=O)O`?
Pf growth 48h: 7%; CHX counter: 1; Shiga inhibitor: 17; Pf growth 96h: inconclusive; LmPK inhibitor: -2%

What do the screens show for `CC1(C)Cc2c(sc3nc(-c4cccs4)n(N)c(=O)c23)CO1`?
Pf growth 48h: 84%; CHX counter: 36*; Shiga inhibitor: 57; LmPK inhibitor: 9%

Results for Cc1cccc(NC(=O)CN2CCCCCC2)c1 ?
Pf growth 48h: 23%; CHX counter: 6; Shiga inhibitor: 19; Pf growth 96h: 20%; LmPK inhibitor: 2%

How did CCOc1cccc(/C=C(/C#N)c2nc3ccccc3[nH]2)c1OCC(=O)O do in these assays?
Pf growth 48h: 4%; CHX counter: 22*; Pf growth 96h: inconclusive; LmPK inhibitor: 3%

What do the screens show for `COc1cc(O)oc1C=Nc1ccc(C(F)(F)F)cc1`?
Pf growth 48h: 23%; CHX counter: 42*; Shiga inhibitor: 34*; Pf growth 96h: 105%; LmPK inhibitor: -16%

What do the screens show for `CCN1CCN(CCCNC(=O)C2CCCN(c3nc4c(C)cc(C)cc4s3)C2)CC1` (stereo not drawn)?
Pf growth 48h: inconclusive; CHX counter: 13*; Shiga inhibitor: 42*; Pf growth 96h: inconclusive; LmPK inhibitor: -1%

What do the screens show for `CCS(=O)(=O)Nc1c(C(=O)O)[nH]c2ccccc12`?
Pf growth 48h: -5%; CHX counter: -2; Shiga inhibitor: 1; Pf growth 96h: 12µM*; LmPK inhibitor: -4%

What do the screens show for `Cc1cc(C(=O)CSc2nc(N)cc(=O)[nH]2)c(C)n1CCc1ccc(F)cc1`?
Pf growth 48h: 2%; CHX counter: -1; Shiga inhibitor: -8; Pf growth 96h: 3%; LmPK inhibitor: 0%

Results for O=C(NCc1ccccc1F)C1CCCN1S(=O)(=O)c1ccc(F)cc1 (stereo not drawn) ?
Pf growth 48h: -11%; CHX counter: 0; Shiga inhibitor: 7; Pf growth 96h: 10%; LmPK inhibitor: 2%

Results for Cc1cccn2c(=O)c3cc(C(=O)NCc4ccco4)c(=N)n(CCOCCO)c3nc12 ?
Pf growth 48h: 1.5µM*; CHX counter: 1; Shiga inhibitor: 4; Pf growth 96h: inconclusive; LmPK inhibitor: 0%

What do the screens show for `Cc1sc2nc(CN3CCCC3)nc(N3CCC(C(N)=O)CC3)c2c1C`?
CHX counter: -4; Shiga inhibitor: 12; Pf growth 96h: 9.3µM*; LmPK inhibitor: -5%

What do the screens show for `OC1CCN(Cc2cccc3ccccc23)CC1`?
Pf growth 48h: 9%; CHX counter: 0; Shiga inhibitor: -5; Pf growth 96h: 25%; LmPK inhibitor: -8%

What do the screens show for `C[C@@H](C(=O)Nc1ccc2ccccc2c1)[C@@H]1C[C@@]1(C)[C@@H](NC(=O)c1cnccn1)c1ccccc1`?
Pf growth 48h: inconclusive; CHX counter: 1; Shiga inhibitor: 7; Pf growth 96h: inconclusive; LmPK inhibitor: -1%

What do the screens show for `Cc1cc(NC(=O)c2cc(-c3ccccn3)nc3ccc(Br)cc23)no1`?
Pf growth 48h: -4%; CHX counter: -4; Shiga inhibitor: -15; Pf growth 96h: 16%; LmPK inhibitor: -12%

What do the screens show for `Cc1ccc(S(=O)(=O)/C(C#N)=C/c2c(N3CCN(Cc4ccccc4)CC3)nc3ccccn3c2=O)cc1`?
Pf growth 48h: inconclusive; CHX counter: 1; Shiga inhibitor: -4; Pf growth 96h: inconclusive; LmPK inhibitor: 1%

Results for CC(OC(=O)C1CSC2(C)CCC(=O)N12)C(=O)Nc1ccc(F)cc1 (stereo not drawn) ?
Pf growth 48h: -18%; Pf growth 96h: 13%

How did O=C(N/N=C/c1ccccc1)c1n[nH]c2c1CCCC2 do in these assays?
Pf growth 48h: 255%; CHX counter: 27*; Shiga inhibitor: 76*; Pf growth 96h: 22%; LmPK inhibitor: -9%

How did C=CCn1c(NC(=O)c2ccco2)nc2ccccc21 do in these assays?
Pf growth 48h: 12µM*; CHX counter: 17; Shiga inhibitor: -22; Pf growth 96h: 11%; LmPK inhibitor: -11%

How did CCO[C@@H]1OC(C(=O)N2CCN(C)CC2)=C[C@H](C(C)(C)C)[C@H]1CCCO do in these assays?
Pf growth 48h: 38%; CHX counter: 1; Shiga inhibitor: -5; Pf growth 96h: 49%; LmPK inhibitor: 5%

Results for CN(CC(=O)NCCc1ccccc1)Cc1ccco1 ?
Pf growth 48h: 87%; CHX counter: 32*; Shiga inhibitor: 99*; Pf growth 96h: 81%; LmPK inhibitor: -2%

What do the screens show for `O=C(NCCc1ccc(F)cc1)C1CCCO1` (stereo not drawn)?
Pf growth 48h: 3%; CHX counter: -2; Shiga inhibitor: -8; Pf growth 96h: inconclusive; LmPK inhibitor: -2%

What do the screens show for `O=C(NCCC1CC1(Cl)Cl)Nc1ccccc1` (stereo not drawn)?
Pf growth 48h: -2%; CHX counter: 19; Shiga inhibitor: 53*; Pf growth 96h: 61%; LmPK inhibitor: 5%

Results for CCOCCn1ccc2c(OCC(=O)NCc3ccccc3)cccc2c1=O ?
Pf growth 48h: inconclusive; Pf growth 96h: -23%

How did CC(=O)c1ccc(Nc2c3ccccc3cc3occc23)cc1 do in these assays?
CHX counter: 9; Shiga inhibitor: -6

Results for COc1cc(C2NC(=O)NC(C)=C2C(=O)OCC2CCCCC2)ccc1O (stereo not drawn) ?
Pf growth 48h: 0%; CHX counter: -2; Shiga inhibitor: 14; Pf growth 96h: -9%; LmPK inhibitor: -2%

How did Cc1nc2scc(-c3ccc(C(C)(C)C)cc3)c2c(=O)n1N do in these assays?
Pf growth 48h: 17%; CHX counter: 1; Shiga inhibitor: -19; Pf growth 96h: -8%; LmPK inhibitor: 2%

How did O=C(CO)[C@@H](O)C(O)[C@@H](O)CO (stereo partly drawn) do in these assays?
CHX counter: -3; Shiga inhibitor: -3

Screening results deposited in PubChem by National Center for Advancing Translational Sciences (NCATS).
